# A selection: hits, their analogues and other compounds. The true share with any hit is near 8.5%.
# RGS12 GoLoco inh: qHTS Assay for Inhibitors of RGS12 GoLoco Motif Activity (Red Fluorophore); Potency, µM (doses to about 61.6 µM), for the others: at the highest dose activity, negative = inhibition, actives largely listed as inhibitors; Guanine nucleotide-binding protein G(i) subunit alpha-1 (Homo sapiens), P63096; 230,000 compounds, 0.44% hits; AID 880, 2007; Gai1:RGS12 GoLoco peptide FP, rhodamine, 10 min; active means well fitted inhibition curve with a large enough effect, not every such curve was filed as active; inactive means no such curve, though single readings can be large or run the other way; further: potency means the concentration at half of the fitted maximal effect; nearly all actives have a fitted effect of over 30% in size
# Target sequence (P63096 whole entry, looked up): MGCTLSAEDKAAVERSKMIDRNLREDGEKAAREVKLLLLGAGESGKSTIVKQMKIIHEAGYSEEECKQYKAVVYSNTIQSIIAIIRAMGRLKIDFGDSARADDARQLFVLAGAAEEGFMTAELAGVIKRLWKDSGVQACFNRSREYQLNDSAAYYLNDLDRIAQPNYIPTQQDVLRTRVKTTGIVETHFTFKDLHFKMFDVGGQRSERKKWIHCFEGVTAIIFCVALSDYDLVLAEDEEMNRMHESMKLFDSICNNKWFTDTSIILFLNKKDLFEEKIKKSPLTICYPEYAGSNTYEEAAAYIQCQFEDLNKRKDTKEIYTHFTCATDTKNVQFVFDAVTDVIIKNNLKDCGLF
# Coupling enz: qHTS Assay for Inhibitors of Fructose-1,6-bisphosphate Aldolase from Giardia Lamblia: Coupling assay counterscreen; coupling enzyme system counterscreen, AmpLite Red fluorescence; activity change, negative = inhibition, % at 58.2 µM, hits read low; 290,000 compounds, 0.67% hits; in the data active means activity change below about -30%
#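 Fluorescence at 525 nm excitation and 598 nm emission measured inhibition of the coupled detection system without aldolase. Compounds (at 57.5 uM final) were preincubated 10 min at room temperature with coupling enzyme reagent before a 20 min substrate/AmpLite Red step.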
# Sfp PPTase inh: qHTS Assay for Inhibitors of Bacillus subtilis Sfp phosphopantetheinyl transferase (PPTase); 4'-phosphopantetheinyl transferase ffp (Bacillus subtilis), Q9F4F7; Biochemical Sfp PPTase activity, qHTS; Potency, µM, without a hit: largest response in the series, negative = inhibition, most hits filed as inhibitors; 310,000 compounds, 3.5% hits;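 further: the enzyme is Sfp with the accession as filed and its product quenches rhodamine fluorescence; potency means the concentration at half of the fitted maximal effect; 0% = enzyme reaction without inhibitor and -100% = no enzyme wells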
#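 Fluorescence-quenching assay: 15 nM Sfp-PPTase preincubated 15 min at room temperature with compound, then 5 uM rhodamine-CoA and 12.5 uM BHQ-2-labelled YbbR peptide added. Fluorescence (ex 525/em 598 nm) read at start and after 30 min; difference gives rate.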
# JMJD2E inh: qHTS Assay for Inhibitors of Human Jumonji Domain Containing 2E (JMJD2E); JMJD2E catalytic domain, FDH-coupled NADH fluorescence (FDH is formaldehyde dehydrogenase); Lysine-specific demethylase 4E (Homo sapiens), B2RXH2; Potency, µM (titrated, usually from 57.1 µM), for the others: at the top dose activity change, negative = inhibition, actives largely listed as inhibitors; 230,000 compounds, 1.6% hits; AID 2147, 2009; active means well fitted inhibition curve with a large enough effect, not every such curve was filed as active; inconclusive means small, poorly fitted or top-dose-only effect, or another doubt; inactive means no such curve, though single readings can be large or run the other way;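 further: potency means the concentration at half of the fitted maximal effect; 0% = wells with enzyme and -100% = buffer wells without enzyme; nearly all actives have a fitted effect of over 50% in size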
# Target sequence (B2RXH2 1-337 limits assumed): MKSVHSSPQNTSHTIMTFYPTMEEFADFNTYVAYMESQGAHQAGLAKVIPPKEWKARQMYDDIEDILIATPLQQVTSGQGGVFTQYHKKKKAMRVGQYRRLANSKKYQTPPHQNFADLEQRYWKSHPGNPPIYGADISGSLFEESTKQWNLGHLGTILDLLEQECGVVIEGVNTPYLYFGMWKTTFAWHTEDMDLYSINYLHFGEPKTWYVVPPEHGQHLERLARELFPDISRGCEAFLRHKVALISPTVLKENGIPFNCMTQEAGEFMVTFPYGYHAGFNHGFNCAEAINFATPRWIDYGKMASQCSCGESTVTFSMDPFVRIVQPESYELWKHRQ
# ALDH1A1 block: qHTS Assay for Inhibitors of Aldehyde Dehydrogenase 1 (ALDH1A1); Purified ALDH1A1, NADH fluorescence, propionaldehyde substrate; Aldehyde dehydrogenase 1A1 (Homo sapiens), P00352; Potency, µM (top dose mostly 75.3 µM), inactives show at the highest dose activity, negative = inhibition, hits mostly inhibitors; AID 1030, 2008; 220,000 compounds, 7.3% hits; active means well fitted inhibition curve with a large enough effect, not every such curve was filed as active; inconclusive means small, poorly fitted or top-dose-only effect, or another doubt; inactive means no such curve, though single readings can be large or run the other way;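 further: potency means the concentration at half of the fitted maximal effect; plate controls were no enzyme wells and a reference inhibitor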
# NPSR antagonist: qHTS Assay for Antagonists of the Neuropeptide S Receptor: cAMP Signal Transduction. Q6W5P4. CHO-NPSR cells, cAMP TR-FRET, antagonist mode. Potency, µM (top dose mostly 38.3 µM), for inactives: at the highest dose activity change, negative = inhibition, hits mostly inhibitors. 220,000 compounds, 1% hits. AID 1461, 2008; further: potency means the concentration at half of the fitted maximal effect; nearly all actives have a fitted effect of over 50% in size
# * = called active by the depositor; ? = inconclusive; . = not tested or not shown; ! = not confirmed by another sample; [ ] = dose if it differs, or a comment. Unless noted, the call rests on the fitted dose curve; in most records, active means well fitted curve in the direction sought with a large enough effect; inconclusive means small, poorly fitted or top-dose-only effect, or another doubt; inactive means no such curve, though single readings can be large; an effect the other way counts as inactive or inconclusive. Unless noted, on the % scale 0 is the no-effect control and ±100 the full control effect.
SMILES,RGS12 GoLoco inh,Coupling enz,Sfp PPTase inh,JMJD2E inh,ALDH1A1 block,NPSR antagonist
COc1cc(N=Nc2c(O)c3ccccc3[nH]c2=O)c(OC)cc1N=Nc1ccccc1,40%,-1,-8%,-9%,16µM*,-11%
CCc1nnc(NC(=O)CC(C)c2ccccc2)s1 (stereo unspecified),.,3,15%,.,.,.
COc1ccc(-c2c3c(nc4sc5c(=O)[nH]c(C)nc5c24)CCC3)cc1,16%,2,-2%,?,?,4%[46.1 µM]
Nc1nc(SCc2ccccc2Cl)cc(C(=O)O)n1,-2%[14.2 µM],.,.,.,0%[13.5 µM],.
CC1CCCC(C)N1/N=C/c1cc(Br)c(O)c(Br)c1 (stereo unspecified),-36%,1,56µM*,-3%,?,5%
CC(C)c1cc(C(F)(F)F)n2nc(C(=O)Nc3ccc(-n4cnnn4)cc3)cc2n1,-2%,1,13%,11%,.,-5%
COc1ccc(C(=O)NC2CCSc3ccccc32)cc1F (stereo unspecified),.,-8,20%,.,.,.
O=C1OC(c2ccccc2)/C(=C(/O)c2ccc(Cl)cc2)C1=O (stereo unspecified),-69%,0,8%,3%,38µM*,12%[46.1 µM]
Cn1ccnc1Sc1nc2ccccc2nc1NS(=O)(=O)c1ccccc1,3%,7,50µM*,?,-3%,-13%[46.1 µM]
CNc1nc(-c2ccc(C(=O)N(C)C)cc2)nc2ccccc12,11%,1,-6%,.,4%,.
Cc1ccc(NC2CCCN(C(=O)c3ccc(C)c(N4CCNC4=O)c3)C2)cc1C (stereo unspecified),.,.,11%,.,.,.
CN(C)c1nc(OCCNC(=O)Nc2ccccc2)nc(N2CCCCC2)n1,10%,11,12%,1%,0.89µM*,19%
Cc1ccc(-c2c(C#N)c(N)nc3c2CCCCC3)o1,-9%,-1,50µM*,?,?,4%[46.1 µM]
NNC(=O)c1ccc(COc2ccc([N+](=O)[O-])cc2)o1,9%,3,26%,2%,.,-4%
CC(=O)[C@H]1[C@@H]2C(=O)N(c3cccc(Cl)c3)C(=O)[C@@H]2[C@H]2c3ccccc3C=CN21,123%,-36*,?,?,7.9µM*,-6%[46.1 µM]
N/C(=N\OC(=O)COc1ccc2ccccc2c1Br)c1ccncc1,-8%,1,45µM*,-9%,-2%,-29%
Cc1nnc(SCC(=O)Nc2cccc(C(F)(F)F)c2)n1Cc1ccco1,2%,2,40µM*,9%,?,4%[46.1 µM]
O=C(COc1ccc2ccccc2c1)NNC(=O)Cc1ccccc1,32%,0,12%,8%,2%,-43%
COc1ccc2occ(C(=O)c3ccccc3)c2c1,-4%,-2,?,1%,-12%,3%
CC1CN(Cc2c(O)ccc3c2oc(=O)c2ccccc23)CC(C)O1 (stereo unspecified),-8%,-6,79µM*,28µM*,.,-27%
OCc1ccccc1N=c1ssnc1Cl,-4%,3,8.9µM*,-11%,0.89µM*,-6%[46.1 µM]
CC(C)n1nnnc1SCC(=O)c1ccc2c(c1)OCCO2,8%,0,-3%,1%,?,-8%[46.1 µM]
CCn1cnc2cc([N+](=O)[O-])ccc21,12%,-2,8%,7%,4%,4%
CN(C)c1cccc(C(=O)Nc2cc(C(F)(F)F)ccc2-n2cnc3ccccc32)c1,-5%,-3,18%,-12%,1%,0%
CCOc1ccc(N2C(=O)/C(=C/c3ccccc3OCC(=O)OC)N(CC(=O)OC)C2=S)cc1,20%,-4,7%,-6%,?,-39%
SMILES,RGS12 GoLoco inh,Coupling enz,Sfp PPTase inh,JMJD2E inh,ALDH1A1 block,NPSR antagonist
CCN(c1cccc(C)c1)S(=O)(=O)c1ccc(OC)c([N+](=O)[O-])c1,-1%,1,9%,4%,25µM*,?
NC(=O)/C(=N\O)c1ccccc1,4%,3,11%,5%,10%,2%[46.1 µM]
CCC(C)[C@@H](NC(=O)OC(C)(C)C)c1nnc(S(=O)(=O)Cc2cccc(C)c2)o1 (stereo partly specified),-10%,-3,25µM*,8%,-4%,?
O=C(CSc1ccc2nnc(-c3ccc(F)cc3)n2n1)N1CCCc2ccccc21,58%,6,-29%,?,14µM*,1%
N#C/C(=N/Nc1ccc([N+](=O)[O-])cc1)C(=N)N1CCCCC1,16%,-10,-15%,3%,?,-39%
O=C(Nc1ccccn1)C(F)(F)C(F)(F)C(F)(F)C(F)(F)C(=O)Nc1ccccn1,-10%,-4,8%,?,-6%,-6%[46.1 µM]
NNC(=O)c1nc[nH]c1C(=O)Nc1ccccc1[N+](=O)[O-],8%,-4,4%,11%,0.79µM*,9%
CC(=O)Nc1ccc(S(=O)(=O)NCCC(=O)NCC2COc3ccccc3O2)cc1 (stereo unspecified),.,.,10%,.,.,.
COc1ccccc1-c1n[nH]c(=S)n1Cc1ccccc1,.,1,10%,.,.,.
COc1ccc(C2=NS(=O)(=O)N(C)C(C(=O)NCc3ccccn3)=C2)cc1OC,.,0,17%,.,.,.
Cc1nnc(N/N=C/c2ccccc2O)n1N,3%,-31*,18%,-27%,-3%,-1%
O=C(Cc1c(Cl)cccc1Cl)NCCc1ccc(Cl)cc1,4%,-1,-7%,0%,1%,1%
Cc1cc(C)c(O)c(Cc2cccc(Cc3cc(C)cc(C)c3O)c2O)c1,3%[14.2 µM],.,.,.,1%[13.5 µM],.
C=CCN1C(=O)/C(=C\c2ccc(OC(=O)c3ccco3)c(OC)c2)SC1=S,224%,-2,1%,-4%,0.22µM*,-20%
COc1ccc(C)cc1Nc1n[n+](-c2ccccc2)c(-c2ccc(C(=O)O)cc2)s1,.,1,56µM*,.,.,.
O=C(COC(=O)C1CCN(S(=O)(=O)c2cccs2)CC1)c1cc2ccccc2o1,158%,2,8%,-17%,16µM*,-26%[46.1 µM]
Nc1ncnc2c1c(I)cn2C1OC(CO)C(O)C1O (stereo unspecified),25µM*!,-1,-5%,0%,8.9µM*!,.
Fc1ccc(C2=NNC(=NCc3ccccc3)SC2)cc1F,15%,-2,?,-25%,?,-34%
Cc1ccc(S(=O)(=O)N2CCOCC2)cc1NC(=O)COC(=O)CNC(=O)c1ccc(Cl)cc1Cl,.,.,6%,.,.,.
O=C(Cc1ccccc1)N/N=C/c1cc(Br)cc(Cl)c1O,19%,-2,-2%,6.3µM*,7%,-50%
COC(=O)C1=C(C(=O)c2ccccc2)C(c2ccccc2)n2nnnc2N1 (stereo unspecified),10%,5,9%,0%,28µM*,-12%

# Compound activity deposited in PubChem by National Center for Advancing Translational Sciences (NCATS).
